Test results: the supplement of paper PMC4840960
Counter-ions that a name gives are not always drawn. ± gives the standard deviation of the averaged measurements.

Test system: E18 rat cortical neuron-glia co-culture
Test: fiber score / MBP score (myelination specific beyond OL differentiation) (ratio); higher = more myelination-specific MBP alignment
Details: 5 µM; treatment time: 8 days (DIV5-DIV13)
How it was run: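 Fiber score divided by MBP score is the read-out; fiber score is continuous MBP fiber length per Olig2+ nucleus, and MBP score is thresholded MBP area × intensity per Olig2+ nucleus. Primary E18 rat cortical co-cultures were dissociated with papain and seeded at 20,000 cells/well on poly-d-lysine/laminin 96-well plates. Library compounds at 1 or 5 µM were given in myelination medium from DIV5 to DIV13, after which cells were fixed in 4 % paraformaldehyde, immunostained for MBP and Olig2 with DAPI, and imaged in four 10X fields per well in duplicate wells.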

SMILES | fiber score / MBP score
CCCCC(=O)O[C@H]1CC[C@H]2[C@@H]3CCc4cc(O)ccc4[C@H]3CC[C@]12C [Estradiol valerate] | 1.04
CN(C)CCC=C1c2ccccc2COc2ccccc21 [Doxepin] | 0.732 ± 0.042
NC(=O)c1cccnc1 [Niacinamide] | 0.901
COc1cc(C[C@@H](CO)[C@H](CO)Cc2ccc(O)c(OC)c2)ccc1O [Secoisolariciresinol] | 0.777
CCCc1c(OCCCCc2nnn[nH]2)ccc(C(C)=O)c1O | 1
O=C(c1ccc(F)cc1)C1CCN(CCn2c(=S)[nH]c3ccccc3c2=O)CC1 [Altanserin] | 0.605
Nc1ccc2cn[nH]c2c1 [6-Aminoindazole] | 0.815
C[C@@H]1C[C@H]2[C@@H]3CCC4=CC(=O)C=C[C@]4(C)[C@@]3(F)[C@@H](O)C[C@]2(C)[C@H]1C(=O)CO [Desoximetasone] | 0.758
O=C1CC2(CCCC2)CC(=O)N1CCNCC1COc2ccccc2O1 (stereo not drawn) [Binospirone] | 0.49
N[C@@H]1CONC1=O [Cycloserine] | 0.637
CCOc1ccc2ccccc2c1C(=O)N[C@@H]1C(=O)N2[C@@H]1SC(C)(C)[C@@H]2C(=O)O [Nafcillin] | 0.777
N#Cc1ccc(C(c2ccc(C#N)cc2)n2cncn2)cc1 [letrozole] | 1.09
CCCCN1CCCCC1C(=O)Nc1c(C)cccc1C (stereo not drawn) [Bupivacaine] | 0.575
CC(C)[N+](C)(CCOC(=O)C1c2ccccc2Oc2ccccc21)C(C)C [Propantheline] | 0.949
CN1CCC(=C2c3ccccc3CCc3sccc32)CC1 [Pizotyline] | 0.636
Clc1cccc(Cl)c1NC1=NCCN1 [Clonidine hydrochloride] | 0.879
Nc1nc(N)c2nc(-c3ccccc3)c(N)nc2n1 [Triamterene] | 1.62
Cn1ccnc1S [Methimazole] | 0.312
O=C(CCCN1CCC(O)(c2ccc(Cl)cc2)CC1)c1ccc(F)cc1 [Haloperidol] | 0.498
CN(C)CCCN1c2ccccc2CCc2ccc(Cl)cc21 [Clomipramine] | 0.899

SMILES | fiber score / MBP score
COC(=O)CCc1ccc(OCC(O)CNC(C)C)cc1 (stereo not drawn) [Esmolol] | 0.988
COc1ccc(CN2CCN(C(c3ccc(F)cc3)c3ccc(F)cc3)CC2)c(OC)c1OC [Lomerizine] | 0.643
CC(C)(C#N)c1cc(Cn2cncn2)cc(C(C)(C)C#N)c1 [Anastrozole] | 0.734
CC(=O)NS(=O)(=O)c1ccc(N)cc1 [Sulfacetamide] | 1.2
CC(C)NCC(O)c1ccc(O)c(O)c1 (stereo not drawn) [Isoproterenol] | 0.931
CC(C)[N+]1(C)[C@@H]2CC[C@H]1C[C@@H](OC(=O)C(CO)c1ccccc1)C2 (stereo partly drawn) [Ipratropium] | 1.52
C[C@@H](c1ncncc1F)[C@](O)(Cn1cncn1)c1ccc(F)cc1F [Voriconazole] | 0.824
c1ccc(-c2ccc(C(c3ccccc3)n3ccnc3)cc2)cc1 (stereo not drawn) [Bifonazole] | 1.22
COc1ccc([C@@H]2Sc3ccccc3N(CCN(C)C)C(=O)[C@@H]2OC(C)=O)cc1 [Diltiazem] | 0.558
CC1(C)S[C@@H]2[C@H](/N=C/N3CCCCCC3)C(=O)N2[C@H]1C(=O)O [Amdinocillin] | 0.866
CC(C)NCC(O)c1ccc(NS(C)(=O)=O)cc1 (stereo not drawn) [Sotalol] | 0.499
CC1(C)S[C@@H]2[C@H](NC(=O)COc3ccccc3)C(=O)N2[C@H]1C(=O)O [Penicillin V] | 0.734
CC(C)NCC(O)COc1cccc2ccccc12 (stereo not drawn) [Propranolol] | 0.95
CC(=O)O[C@@]12CO[C@@H]1C[C@H](O)[C@@]1(C)C(=O)[C@H](O)C3=C(C)[C@@H](OC(=O)[C@H](O)[C@@H](NC(=O)OC(C)(C)C)c4ccccc4)C[C@@](O)([C@@H](OC(=O)c4ccccc4)[C@H]21)C3(C)C [Docetaxel] | 1.62
CC(=O)S[C@@H]1CC2=CC(=O)CC[C@]2(C)[C@H]2CC[C@@]3(C)[C@@H](CC[C@@]34CCC(=O)O4)[C@H]12 [Spironolactone] | 1.22
CC(C)(C)NC[C@H](O)COc1nsnc1N1CCOCC1 [Timolol] | 1.02
COc1ccc(C(=O)NCc2ccc(OCCN(C)C)cc2)cc1OC [Itopride] | 0.693
Nc1nnc(-c2cccc(Cl)c2Cl)c(N)n1 [Lamotrigine] | 0.746
CC(C)/N=c1\cc2n(-c3ccc(Cl)cc3)c3ccccc3nc-2cc1Nc1ccc(Cl)cc1 [Clofazimine] | 0.962

Test system: E18 rat cortical neuron-glia co-culture
Test: myelination (MBP fiber length per Olig2+ nucleus), % of 1 µM DAPT response (DMSO = 0) (% of DAPT); higher = more myelination, active = 50 or more
Details: 1 µM; treatment time: 8 days (DIV5-DIV13)
How it was run: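 Four 10X fields in each of duplicate wells were analysed after cultures were fixed in 4 % paraformaldehyde and immunostained for MBP and Olig2, with DAPI as the nuclear counterstain. The cultures were papain-dissociated primary E18 rat cortical co-cultures at 20,000 cells/well on poly-d-lysine/laminin 96-well plates, dosed with library compounds at 1 or 5 µM in myelination medium from DIV5 to DIV13. The myelination readout was continuous straight MBP fiber length per Olig2+ nucleus, with 0.1 % DMSO set to 0 and a 1 µM positive control set to 100.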

SMILES | myelination
CCCCC(=O)O[C@H]1CC[C@H]2[C@@H]3CCc4cc(O)ccc4[C@H]3CC[C@]12C [Estradiol valerate] | 1.8 (inactive)
CN(C)CCC=C1c2ccccc2COc2ccccc21 [Doxepin] | -6.24 (inactive)
NC(=O)c1cccnc1 [Niacinamide] | -7.93 (inactive)
COc1cc(C[C@@H](CO)[C@H](CO)Cc2ccc(O)c(OC)c2)ccc1O [Secoisolariciresinol] | -4.03 (inactive)
CCCc1c(OCCCCc2nnn[nH]2)ccc(C(C)=O)c1O | -11.5 (inactive)
O=C(c1ccc(F)cc1)C1CCN(CCn2c(=S)[nH]c3ccccc3c2=O)CC1 [Altanserin] | 0.872 (inactive)
Nc1ccc2cn[nH]c2c1 [6-Aminoindazole] | -12.7 (inactive)
C[C@@H]1C[C@H]2[C@@H]3CCC4=CC(=O)C=C[C@]4(C)[C@@]3(F)[C@@H](O)C[C@]2(C)[C@H]1C(=O)CO [Desoximetasone] | 7.66 (inactive)
O=C1CC2(CCCC2)CC(=O)N1CCNCC1COc2ccccc2O1 (stereo not drawn) [Binospirone] | -14.3 (inactive)
N[C@@H]1CONC1=O [Cycloserine] | -22.5 (inactive)
CCOc1ccc2ccccc2c1C(=O)N[C@@H]1C(=O)N2[C@@H]1SC(C)(C)[C@@H]2C(=O)O [Nafcillin] | 4.05 (inactive)
N#Cc1ccc(C(c2ccc(C#N)cc2)n2cncn2)cc1 [letrozole] | -16.4 (inactive)
CCCCN1CCCCC1C(=O)Nc1c(C)cccc1C (stereo not drawn) [Bupivacaine] | -11.2 (inactive)
CC(C)[N+](C)(CCOC(=O)C1c2ccccc2Oc2ccccc21)C(C)C [Propantheline] | -4.45 (inactive)
CN1CCC(=C2c3ccccc3CCc3sccc32)CC1 [Pizotyline] | -41 (inactive)
Clc1cccc(Cl)c1NC1=NCCN1 [Clonidine hydrochloride] | -10.4 (inactive)
Nc1nc(N)c2nc(-c3ccccc3)c(N)nc2n1 [Triamterene] | 68.5
Cn1ccnc1S [Methimazole] | -14.3 (inactive)
O=C(CCCN1CCC(O)(c2ccc(Cl)cc2)CC1)c1ccc(F)cc1 [Haloperidol] | -18 (inactive)
CN(C)CCCN1c2ccccc2CCc2ccc(Cl)cc21 [Clomipramine] | -10.8 (inactive)

SMILES | myelination
COC(=O)CCc1ccc(OCC(O)CNC(C)C)cc1 (stereo not drawn) [Esmolol] | 2.16 (inactive)
COc1ccc(CN2CCN(C(c3ccc(F)cc3)c3ccc(F)cc3)CC2)c(OC)c1OC [Lomerizine] | 14.1 (inactive)
CC(C)(C#N)c1cc(Cn2cncn2)cc(C(C)(C)C#N)c1 [Anastrozole] | -5.96 (inactive)
CC(=O)NS(=O)(=O)c1ccc(N)cc1 [Sulfacetamide] | -10.6 (inactive)
CC(C)NCC(O)c1ccc(O)c(O)c1 (stereo not drawn) [Isoproterenol] | 13.7 (inactive)
CC(C)[N+]1(C)[C@@H]2CC[C@H]1C[C@@H](OC(=O)C(CO)c1ccccc1)C2 (stereo partly drawn) [Ipratropium] | 0.204 (inactive)
C[C@@H](c1ncncc1F)[C@](O)(Cn1cncn1)c1ccc(F)cc1F [Voriconazole] | -40.5 (inactive)
c1ccc(-c2ccc(C(c3ccccc3)n3ccnc3)cc2)cc1 (stereo not drawn) [Bifonazole] | -18.8 (inactive)
COc1ccc([C@@H]2Sc3ccccc3N(CCN(C)C)C(=O)[C@@H]2OC(C)=O)cc1 [Diltiazem] | -10.1 (inactive)
CC1(C)S[C@@H]2[C@H](/N=C/N3CCCCCC3)C(=O)N2[C@H]1C(=O)O [Amdinocillin] | -21.5 (inactive)
CC(C)NCC(O)c1ccc(NS(C)(=O)=O)cc1 (stereo not drawn) [Sotalol] | -33.5 (inactive)
CC1(C)S[C@@H]2[C@H](NC(=O)COc3ccccc3)C(=O)N2[C@H]1C(=O)O [Penicillin V] | -3.1 (inactive)
CC(C)NCC(O)COc1cccc2ccccc12 (stereo not drawn) [Propranolol] | 9.85 (inactive)
CC(=O)O[C@@]12CO[C@@H]1C[C@H](O)[C@@]1(C)C(=O)[C@H](O)C3=C(C)[C@@H](OC(=O)[C@H](O)[C@@H](NC(=O)OC(C)(C)C)c4ccccc4)C[C@@](O)([C@@H](OC(=O)c4ccccc4)[C@H]21)C3(C)C [Docetaxel] | 263 (active)
CC(=O)S[C@@H]1CC2=CC(=O)CC[C@]2(C)[C@H]2CC[C@@]3(C)[C@@H](CC[C@@]34CCC(=O)O4)[C@H]12 [Spironolactone] | -5.5 (inactive)
CC(C)(C)NC[C@H](O)COc1nsnc1N1CCOCC1 [Timolol] | -4.47 (inactive)
COc1ccc(C(=O)NCc2ccc(OCCN(C)C)cc2)cc1OC [Itopride] | -10.9 (inactive)
Nc1nnc(-c2cccc(Cl)c2Cl)c(N)n1 [Lamotrigine] | -23.5 (inactive)
CC(C)/N=c1\cc2n(-c3ccc(Cl)cc3)c3ccccc3nc-2cc1Nc1ccc(Cl)cc1 [Clofazimine] | -9.19 (inactive)
